# Compound activity deposited in PubChem by The Scripps Research Institute Molecular Screening Center.
# MITF primary = inhibitors of human MITF | O75030 | AlphaScreen MITF homodimerization, bead proximity signal | inhibition, % at 2.6 µM | 650,000 compounds, 0.91% hits | AID 1259374; in the data active = inhibition above about 50%;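 note: 0% = vehicle wells with protein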
# GPR151 ag = human GPR151 activation | Q8TDV0 | PathHunter beta-arrestin GPR151 cells, luminescence | activation, % at 11.2 µM | 650,000 compounds, 1% hits; in the data active = activation above about 4.9%;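 note: 0% = median of compound wells and 100% = cells with positive control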
# Target sequence (Q8TDV0 whole entry, looked up): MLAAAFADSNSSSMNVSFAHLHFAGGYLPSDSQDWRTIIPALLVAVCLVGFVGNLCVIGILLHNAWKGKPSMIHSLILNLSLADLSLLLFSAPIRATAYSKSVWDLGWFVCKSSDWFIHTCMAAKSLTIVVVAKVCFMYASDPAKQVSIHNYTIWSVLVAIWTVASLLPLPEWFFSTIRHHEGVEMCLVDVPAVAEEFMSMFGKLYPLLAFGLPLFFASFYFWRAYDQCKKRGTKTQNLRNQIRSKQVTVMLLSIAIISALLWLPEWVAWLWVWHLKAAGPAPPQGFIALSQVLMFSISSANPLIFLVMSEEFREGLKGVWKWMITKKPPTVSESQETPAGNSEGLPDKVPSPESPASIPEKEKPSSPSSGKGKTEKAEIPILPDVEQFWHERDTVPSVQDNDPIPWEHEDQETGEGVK
# FBW7 act = activators of human E3 ligase FBW7; 650,000 compounds, 0.13% hits; normalized activity (activation), % at 26.1 µM; Q969H0; AlphaScreen FBW7–phospho-cyclin E peptide binding, activator screen; in the data active = normalized activity above about 1.9%;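 note: purified mutant Fbw7 with reduced substrate affinity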
# TEAD-YAP block = TEAD-YAP interaction inhibition. 640,000 compounds, 1.4% hits. HEK-TIYL cells, TEAD-Gal4/YAP UAS-luciferase luminescence. inhibition, % at 9.12 µM; in the data active = inhibition above about 32%;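 note: 0% = median of test compound wells and 100% = reference inhibitor wells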
# GPR151 confirm = human GPR151 activation, confirmation screen | shares compounds with GPR151 ag | GPR151 PathHunter beta-arrestin cells, luminescence, 90 min; % of EA-reagent control over plate median | activation, % at 11.2 µM | 6,700 tested, under 10 active;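 active = mean percent activation across replicates above the confirmation screen cutoff of 4.91%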
# GPR119 ag = counter-screen for GPR151 activators: effect on human GPR119; shares compounds with GPR151 ag; GPR119 PathHunter beta-arrestin cells, luminescence, 90 min; 0 = compound-well median, 100 = enzyme-acceptor control; activation, % at 11.2 µM; 6,700 compounds, 0.3% hits;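 active = mean percent activation in the counterscreen above 29.09%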;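 note: counterscreen on off-target GPR119 to flag nonselective hits from the GPR151 activator screen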
# An asterisk follows results filed as active; . = not tested or not shown. Most compounds without a hit are left out; they make up all but 3.5% or so of the library.
SMILES,MITF primary,GPR151 ag,FBW7 act,TEAD-YAP block,GPR151 confirm,GPR119 ag
Cc1cccc(S(=O)(=O)NCC(c2ccc(N(C)C)cc2)N2CCN(C)CC2)c1 (stereo not given),1,2,0,4,.,.
COCCCNC(=O)CN1C(=O)C(C(C)C)Oc2ccc(C)cc21 (stereo not given),2,6.1*,0,4,0,13
CN1CCC2(CC1)OCc1cc(-c3ccc(C#N)cc3)ccc1O2,-8,3,0,11,.,.
O=C(CCC1COc2ccccc2O1)Nc1ccc(Br)cc1 (stereo not given),-8,0,0,-15,.,.
CCCCc1ccc(NS(=O)(=O)c2ccc(OCC(=O)OC)cc2)cc1,-9,5.2*,0,-8,0,3
CCCCCC(=O)NC(=S)NNC(=O)c1ccccc1,6,0,0,-2,.,.
C[C@H]1NC(=O)[C@H]2CN(Cc3ccccc3Cl)CCN2C1=O,12,0,0,-6,.,.
C=CCc1cccc(Cl)c1OCCCN1CCN(C)CC1,19,-1,0,2,.,.
Cc1ccc(N(CC(=O)N2CCCCCC2)S(=O)(=O)c2ccccc2)cc1C,-3,5.8*,0,0,1,14
COc1ccc(-n2ncc3c(NCCc4ccc(S(N)(=O)=O)cc4)ncnc32)cc1,6,2,0,8,.,.
Cc1cc(C(=O)COC(=O)c2ccc(O)cc2O)c(C)n1-c1ccc2c(c1)OCO2,-1,5.3*,0,2,0,1
Cc1cc(C)n2nc(CCC(=O)O)nc2n1,10,3,0,-2,.,.
COC(=O)c1c(NC(=O)CN2C(=O)c3ccccc3C2=O)sc(C(C)=O)c1C,-15,-2,0,-6,.,.
COC(=O)C1=C(C)N(c2ccc(C(C)C)cc2)C(=O)/C1=C\c1cc(Br)ccc1OC,0,11*,0,-6,0,7
CCOc1ccccc1NC(=O)CN1CCN(c2nccn2-c2ccc(C)cc2)CC1,12,8.0*,-1,2,0,-19
CC(C)(C)NC(=O)CSc1nnc(-c2ccc(NS(C)(=O)=O)cc2)o1,-1,0,0,-2,.,.
COC(=O)C(CCCCNC(=O)c1ccccc1)NC(=O)c1ccccc1 (stereo not given),6,0,0,3,.,.
Cc1cc(C=C2C(=O)NC(=S)NC2=O)c(C)n1-c1ccc([N+](=O)[O-])cc1,1,6.1*,0,-14,0,7
COC(=O)c1c(OCc2ccncc2)cc(=O)n2c1CCN(C(=O)c1ccccc1C)CC2,-19,5.1*,0,-17,1,-2
Oc1ccc(Br)cc1C1CC(c2cccc(Br)c2)=NC(c2ccc(Cl)cc2Cl)N1 (stereo not given),6,-3,0,10,.,.
COC(=O)c1c(NC(=O)c2ccc(C)cc2)sc2c1CCCCC2,6,-1,0,-1,.,.
O=C1CC(N2CCN(C3CCCCC3)CC2)C(=O)N1c1ccc(Cl)cc1 (stereo not given),-15,6.8*,0,-7,1,-2
COc1ccc(NC(=O)CN2C(=O)CC(c3ccccc3)Sc3ccccc32)cc1OC (stereo not given),-4,7.4*,1,1,1,-3
CCCC(=O)Nc1nn2c(-c3cccc(OC)c3)nnc2s1,0,5.2*,0,-4,0,-5
COC(=O)c1c(NC(=O)c2ccc(C)cc2)sc2c1CCCC2,1,6.5*,0,4,0,14
SMILES,MITF primary,GPR151 ag,FBW7 act,TEAD-YAP block,GPR151 confirm,GPR119 ag
CC1=C(C(=O)Nc2ccccc2C)C(c2ccccc2)C(C#N)=C(SCC(=O)Nc2cc(C)ccc2C)N1 (stereo not given),6,12*,0,9,-1,-7
COc1ccc(O)c(/C=N/NC(=O)c2cc([N+](=O)[O-])cc([N+](=O)[O-])c2)c1,20,7.0*,0,-9,-1,-10
Cc1cc(N2CCC(C(=O)N3CCCC3)CC2)n2nc(C)c(-c3ccc(Cl)cc3)c2n1,-15,0,0,0,.,.
O=C1NC(c2ccccc2)(c2ccccc2)C(=O)N1CCOCCOc1ccccc1,-8,0,0,-4,.,.
CC(=O)N1CCC(N(C(=O)Nc2c(F)cccc2F)C(C)C)CC1,5,9.1*,0,-4,-1,0
Cc1ccc(-c2nnc(-c3ccccc3C)o2)cc1,6,-3,0,-33,.,.
O=C1[C@H]2[C@H]3[C@H](O)[C@H](O)C/C(=N\OCc4ccccc4)[C@H]3CC[C@H]2C(=O)N1C1CCCCC1,2,5.8*,1,.,2,21
CCN(CC)c1ccc(C(=O)NCCc2ccccc2)cc1,6,7.0*,0,-47,0,7
Nc1nc(Nc2ccc(N3CCOCC3)cc2)cc(Nc2ccncn2)n1,-3,-1,0,4,.,.
O=C(CCN1CCN(C2c3ccccc3-c3ccccc32)CC1)Nc1ccccc1F,6,5.1*,0,-4,1,10
CCOC(=O)C1=C(c2ccccc2)OC(N)=C(C#N)C1c1ccc(Cl)c(Cl)c1 (stereo not given),2,-1,0,-10,.,.
CCn1c(SCc2cccc(Br)c2)nnc1-c1cnccn1,4,7.4*,0,-5,0,-1
CC1(C(=O)Nc2ccc(F)cc2)CC1,6,2,0,1,.,.
CCc1cccc(OCC(=O)Nc2ccccc2C(N)=O)c1,0,10*,0,-22,-1,7
O=C(Nc1ccc2ccccc2c1)c1ccc(Cl)cc1,3,5.2*,0,-49,0,-8
CN1C=C/C(=C/c2cccc[n+]2C)c2ccccc21,-6,0,0,13,.,.
CCOC(=O)c1c(NC(=O)CN2CCOCC2)sc(C(C)=O)c1C,24,8.4*,0,7,0,9
CCOC(CCn1c(SCC(=O)c2ccc(F)cc2)nc2ccccc2c1=O)OCC,-6,-1,0,0,.,.
COc1ccc(Cl)cc1NC(=O)c1c(NCc2cccn2C)sc2c1CCCC2,5,0,1,0,.,.
CCOC(=O)C1CCCCN1Cc1ccc(O)c([N+](=O)[O-])c1 (stereo not given),-5,0,0,1,.,.
Cc1cccc2cc3c(nc12)OC(C)C(=O)N(Cc1cccnc1)C3 (stereo not given),-2,0,0,1,.,.
O=S(=O)(c1ccc2c(c1)CCCC2)N1CCN(c2cc(N3CCCC3)ncn2)CC1,16,0,1,0,.,.
c1ccc2c(OCCCCN3CCOCC3)cccc2c1,27,-1,0,-19,.,.
O=C(CN1CCOc2ccccc21)NCc1ccc2c(c1)OCO2,-3,0,0,-8,.,.
COc1ccc(Nc2nc3nonc3nc2Nc2ccc(OC)cc2)cc1,-7,0,0,10,.,.
